About 14,000 (4.5%) of roughly 310,000 compounds showed an effect of 50% or more. The effect is printed as a negative number. The sample holds strong results, similar compounds and a random draw of the others, so the mix is not that of the screen.
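Further: peak tail current of the secondary pulse compared with the same well before compound.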

For the test, the target named is human ether-à-go-go-related gene (hERG) potassium channel (human, UniProt Q12809). The test is described as follows: primary screen, population patch clamp on CHO cells stably expressing hERG; higher = less effect of the substance.
Chain of human ether-à-go-go-related gene (hERG) potassium channel (Q12809 whole entry, looked up): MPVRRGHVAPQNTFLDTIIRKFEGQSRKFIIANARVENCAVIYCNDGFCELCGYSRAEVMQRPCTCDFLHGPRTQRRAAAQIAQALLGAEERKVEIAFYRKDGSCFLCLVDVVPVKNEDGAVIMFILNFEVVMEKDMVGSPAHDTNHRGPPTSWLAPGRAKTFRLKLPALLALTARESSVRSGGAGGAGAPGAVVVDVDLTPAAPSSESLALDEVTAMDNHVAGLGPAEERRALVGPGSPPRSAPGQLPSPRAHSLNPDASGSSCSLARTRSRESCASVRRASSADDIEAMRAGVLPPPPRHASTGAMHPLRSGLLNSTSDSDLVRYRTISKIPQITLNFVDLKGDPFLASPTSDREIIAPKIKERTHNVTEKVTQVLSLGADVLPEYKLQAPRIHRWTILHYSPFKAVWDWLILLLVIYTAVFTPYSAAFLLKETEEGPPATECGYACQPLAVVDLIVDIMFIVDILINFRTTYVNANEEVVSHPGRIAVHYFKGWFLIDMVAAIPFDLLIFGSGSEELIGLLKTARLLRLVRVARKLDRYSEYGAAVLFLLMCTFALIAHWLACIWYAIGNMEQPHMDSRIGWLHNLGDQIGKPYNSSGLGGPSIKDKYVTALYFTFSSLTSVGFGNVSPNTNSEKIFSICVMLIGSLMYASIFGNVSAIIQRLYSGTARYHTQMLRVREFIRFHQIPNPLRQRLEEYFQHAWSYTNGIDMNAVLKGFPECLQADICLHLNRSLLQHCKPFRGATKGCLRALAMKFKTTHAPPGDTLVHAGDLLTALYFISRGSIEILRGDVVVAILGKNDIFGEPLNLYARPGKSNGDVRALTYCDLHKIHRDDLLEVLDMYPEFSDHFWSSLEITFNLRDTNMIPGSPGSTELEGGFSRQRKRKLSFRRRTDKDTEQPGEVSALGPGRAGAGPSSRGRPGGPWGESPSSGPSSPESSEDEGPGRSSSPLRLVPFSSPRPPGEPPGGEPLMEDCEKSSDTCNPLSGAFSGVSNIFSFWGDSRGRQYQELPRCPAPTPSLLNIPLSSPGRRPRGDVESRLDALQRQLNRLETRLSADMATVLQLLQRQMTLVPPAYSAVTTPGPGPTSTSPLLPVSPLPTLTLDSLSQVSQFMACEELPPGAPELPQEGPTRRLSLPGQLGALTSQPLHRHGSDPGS
Consider `CC(=O)c1cccc(S(=O)(=O)NCC(c2ccco2)N2CCCCC2)c1` (stereo not drawn), for which the “hERG current change (%, negative = inhibition) at 10uM” value is -24.1%. Take `CN1CCN(Cc2cccc(Oc3ccccc3)c2)CC1`: the “hERG current change (%, negative = inhibition) at 10uM” value amounted to -28.2%. For `CC(C)=N/N=C(\c1cccc([N+](=O)[O-])c1)C12CN3CN(CN(C3)C1)C2`, the “hERG current change (%, negative = inhibition) at 10uM” value came out at 7.66%.

As for `O=C(CCN1C(=O)[C@@H]2Cc3ccccc3CN2C1=O)NCc1ccccc1`, the “hERG current change (%, negative = inhibition) at 10uM” value is reported as -12%.

For `COc1ccccc1NC(=O)CN1CCN(CC(=O)Nc2ccc(F)cc2)CC1`, the “hERG current change (%, negative = inhibition) at 10uM” value is recorded as -79.2%. Consider `CC1CCCN(C(=O)Nc2ccc(Br)cc2Cl)C1` (stereo not drawn), for which the “hERG current change (%, negative = inhibition) at 10uM” value is -16.4%. The value for `OCCC1CN(Cc2ccc3c(c2)CCO3)CCN1Cc1ccc(F)cc1` (stereo not drawn) was -72.9%; that for `O.[I-].c1ccc2[nH]c(-c3cc[nH+]c4ccccc34)nc2c1` was -12.6%; that for `Cc1ccc(NC(=O)[C@H](Cc2ccccc2)NC(=O)C2CCNCC2)cc1` was 5.64%. In the case of `Cn1c(Cl)c(/C=N/OC(=O)c2ccc(Cl)cc2)c2ccccc21` it was -5.13%. The value for `Nc1nc2n(n1)C(=O)CC(c1ccccc1[N+](=O)[O-])N2` (stereo not drawn) was 41.7%; that for `Cc1nn(C)cc1CN1CCCC(C(=O)c2ccc(-c3ccccc3)cc2)C1` (stereo not drawn) was -45.4%; that for `O=C(COC(=O)COc1cccc(C(F)(F)F)c1)NC(=O)NC1CCCCC1` was -1.9%. As for `Cc1cccc(N(Cc2ccccc2)C(=O)c2cc(S(=O)(=O)N3CCOCC3)ccc2Cl)c1`, the “hERG current change (%, negative = inhibition) at 10uM” value was -13.3%. For `Clc1ccc(-n2ncc3c(NCCCn4ccnc4)ncnc32)cc1`, the “hERG current change (%, negative = inhibition) at 10uM” value is -26.1%. The value for `COc1ccc(CN2CCN(C(=O)CC(C)C)CC2)cc1Br` was -4.54%; that for `CC(C)Cc1nnc(NC(=O)CCC(=O)NC2CCCCCC2)s1` was -48.6%. The value for `CCOC(=O)c1c(NC(C)=O)sc2c(OCC(O)CNC(C)(C)C)c(Br)ccc12` (stereo not drawn) was -11.8%; that for `COc1ccc(Cl)cc1NC(=O)C1CCCN(S(C)(=O)=O)C1` (stereo not drawn) was 5.29%. In the case of `Cn1c(CC(=O)Nc2ccccc2)nnc1SCCOc1ccccc1` it was 2.08%; in that of `COc1ccc(CCN(C)CC(=O)Nc2cc(C)nc3ccccc23)cc1OC.O=C(O)C(=O)O`, 5.34%. As to `Cc1cc(=O)n(C)c(=O)n1CCCCCCOc1ccc([N+](=O)[O-])cc1`, the “hERG current change (%, negative = inhibition) at 10uM” value was -63.9%. The value for `COc1ccc(C2=NCC(=O)N(CC(=O)NCc3ccco3)c3sc4c(c32)CCCC4)cc1` was -35.7%.

As to `O=C(CNC(=S)N(CCCN1CCOCC1)Cc1cccs1)NCCN1CCOCC1`, the “hERG current change (%, negative = inhibition) at 10uM” value was 9.17%. In the case of `COC(=O)Nc1ccc(S(=O)(=O)NCCCCCC(=O)O)cc1` it was -1.56%; in that of `NS(=O)(=O)c1cccnc1Nc1cccc(Cl)c1`, 11.8%; in that of `O=C(C1CCCO1)N1CCc2ccccc21` (stereo not drawn), 17.1%. Regarding `NC(=O)c1ccc(-n2nnnc2SCC(=O)Nc2ccccc2)cc1`, the “hERG current change (%, negative = inhibition) at 10uM” value was 14.3%. As to `Cc1cc(C)nc(NS(=O)(=O)c2ccc(N)cc2)n1`, the “hERG current change (%, negative = inhibition) at 10uM” value is 12%. As to `COc1ccc(N2CCN(C(=O)CCc3ccc(S(=O)(=O)NCC(C)C)cc3)CC2)cc1`, the “hERG current change (%, negative = inhibition) at 10uM” value was -57.1%. For `O=C(CNC(=O)c1ccco1)NCC(=O)OCc1cccc(Cl)c1`, the “hERG current change (%, negative = inhibition) at 10uM” value is -13%.

For `O=c1c2cc(NC(=S)N3CCCCCC3)ccc2nc2n1CCCCC2`, the “hERG current change (%, negative = inhibition) at 10uM” value is on record as -43.9%. Take `Cc1c(O)ccc2c(CN3CCN(C/C=C/c4ccccc4)CC3)cc(=O)oc12`: the “hERG current change (%, negative = inhibition) at 10uM” value is reported as -64.1%. For `O=C(CN1CCN(c2ccccc2)CC1)Nc1ccc(OCc2ccccc2)cc1`, the “hERG current change (%, negative = inhibition) at 10uM” value was 2.44%. On to `Cn1c(CN2CCCC2)nc2cc(NC(=O)COc3ccc([N+](=O)[O-])cc3)ccc21`, for which the “hERG current change (%, negative = inhibition) at 10uM” value is reported as -38.6%.

Consider `CC(=NCc1ccco1)c1c(C)[nH]n(-c2nc3ccccc3s2)c1=O`, for which the “hERG current change (%, negative = inhibition) at 10uM” value was 3.78%. For `Cc1ccc(S[C@@H](CCN2CC[C@H](NC(=O)OCc3ccccc3)CCC2=O)c2ccccc2)cc1`, the “hERG current change (%, negative = inhibition) at 10uM” value is -26.1%. The value for `Cc1c(C)c2cc(Cl)c(OCC(=O)N3C[C@H]4C[C@@H](C3)c3cccc(=O)n3C4)cc2oc1=O` was 1.78%; that for `Cn1c(O)c(C=NCCN2CCN(C(=O)c3ccccc3)CC2)c(=O)n(C)c1=O` was -16.6%. On to `O=[N+]([O-])c1cccc(OCC(O)CN2CCN(S(=O)(=O)c3cc(Cl)ccc3Cl)CC2)c1` (stereo not drawn), for which the “hERG current change (%, negative = inhibition) at 10uM” value is -31.3%. In the case of `COc1ccc(S(=O)(=O)N2CCN(Cc3cccc([N+](=O)[O-])c3)CC2)cc1`, the “hERG current change (%, negative = inhibition) at 10uM” value is given as -87.4%.

Regarding `CCOC(=O)C1CCN(S(=O)(=O)c2cccc(-c3cn4cccc(C)c4n3)c2)CC1`, the “hERG current change (%, negative = inhibition) at 10uM” value was determined as -21.3%.

Take `O=C(CN(Cc1ccccc1Cl)C(=O)c1csnn1)NCc1ccc2c(c1)OCO2`: the “hERG current change (%, negative = inhibition) at 10uM” value is on record as -51.4%.

For `O=C(CN1CCCCC1)Nc1ccc(NC(=O)c2ccc(Cl)cc2)cc1Cl`, the “hERG current change (%, negative = inhibition) at 10uM” value worked out at 13.7%. In the case of `Cc1ccc2c(c1)CCCN2C(=O)c1ccc2c(c1)OCO2` it was -4.53%; in that of `CCN(CC)C(=O)c1cc2cc([N+](=O)[O-])ccc2s1`, -55.5%.

Consider `COc1ccc2ccccc2c1CNC(C)c1ccccc1.O=C(O)C(=O)O` (stereo not drawn), for which the “hERG current change (%, negative = inhibition) at 10uM” value is on record as -44.4%. As for `CC(NC(=O)CN1c2cccc3cccc(c23)S1(=O)=O)c1ccc(S(N)(=O)=O)cc1` (stereo not drawn), the “hERG current change (%, negative = inhibition) at 10uM” value is -25.1%.

As to `O=C(CN1CCc2ccccc2C1)Nc1ccccc1N1CCCCCC1.O=C(O)C(=O)O`, the “hERG current change (%, negative = inhibition) at 10uM” value was determined as -5.79%. Consider `O=C(c1ccc(-n2cncn2)c([N+](=O)[O-])c1)N1CCN(S(=O)(=O)c2cccc(F)c2)CC1`, for which the “hERG current change (%, negative = inhibition) at 10uM” value is -71.9%. In the case of `CN(CC(=O)Nc1ccccc1Cl)C(=O)CN1C(=O)NC(c2ccccc2)(c2ccccc2)C1=O` it was -66.8%; in that of `O=C(N/N=C1/SCC(=O)N1Cc1ccco1)c1ccccc1F`, 20.1%; in that of `Cl.c1coc(CNc2ncnc3ccccc23)c1`, 2.88%. In the case of `CCN1/C(=C/C(C)=C/c2sc3ccccc3[n+]2CC)Sc2ccccc21.[I-]` it was -78.8%; in that of `COC(=O)C(Sc1nc(C)cc(C)c1C#N)c1ccccc1` (stereo not drawn), -10.6%. In the case of `COc1ccc(NS(=O)(=O)c2cccc(C(=O)NCc3ccccc3CN3CCCC3)c2)cc1` it was -64.4%; in that of `O=c1[nH]c(C2CCN(S(=O)(=O)c3ccc(F)cc3)CC2)nc2c1nnn2Cc1ccc2c(c1)OCCO2`, 11.1%.

For `O=C(O)c1c2c(nc3ccc(Cl)cc13)CCC2`, the “hERG current change (%, negative = inhibition) at 10uM” value was 4.39%. Consider `Cc1ccc(N(Cc2ccccc2)C(=O)c2cc(S(=O)(=O)N3CCOCC3)ccc2F)cc1`, for which the “hERG current change (%, negative = inhibition) at 10uM” value is on record as -10.2%. For `CC(=O)NCCC(=O)Nc1cc(S(=O)(=O)N2CCCCC2)ccc1N1CCN(C)CC1`, the “hERG current change (%, negative = inhibition) at 10uM” value is -9.13%. For `Cc1cc(NC(=O)COc2ccccc2C)ccc1NC(=O)c1cccs1`, the “hERG current change (%, negative = inhibition) at 10uM” value is reported as 0.541%. With `O=[N+]([O-])c1cccc(S(=O)(=O)c2ccc(NCCOCCO)c([N+](=O)[O-])c2)c1`, the “hERG current change (%, negative = inhibition) at 10uM” value was -38.3%. As for `COc1cc(/C=N/O)ccc1OCc1ccc([N+](=O)[O-])cc1`, the “hERG current change (%, negative = inhibition) at 10uM” value was -23.5%. As to `N#Cc1cccc(S(=O)(=O)NCC(=O)NCc2ccc3c(c2)OCO3)c1`, the “hERG current change (%, negative = inhibition) at 10uM” value is reported as 5.51%. In the case of `Cc1ccc(-c2nnc(SCC(N)=O)n2C)cc1`, the “hERG current change (%, negative = inhibition) at 10uM” value was -0.685%. As for `CCNC(=S)N/N=C/c1c(Cl)cccc1Cl`, the “hERG current change (%, negative = inhibition) at 10uM” value is 18.1%.

Take `COc1ccc(NS(=O)(=O)c2cc(NC(=O)c3ccc(=O)[nH]n3)ccc2N2CCOCC2)cc1`: the “hERG current change (%, negative = inhibition) at 10uM” value is recorded as -23.2%. Turning to `CCC(C)(C)NC(=O)C(OC(=O)c1ccco1)c1ccccc1F` (stereo not drawn), the “hERG current change (%, negative = inhibition) at 10uM” value was 13.4%. As for `CC(C)C[C@H]1CN=C(Nc2ccccc2)N1CCC1CCCCC1`, the “hERG current change (%, negative = inhibition) at 10uM” value was -61.5%. Consider `CCOC(=O)C1(CCOc2ccccc2)CCN(Cc2cccn2-c2cccnc2)CC1`, for which the “hERG current change (%, negative = inhibition) at 10uM” value is -51.8%. The value for `NS(=O)(=O)c1ccc(CCNC(=O)C2Cc3ccccc3CN2C(=O)c2ccco2)cc1` (stereo not drawn) was 9.39%; that for `O=C(Nc1ccc(N2CCOCC2)c(Cl)c1)c1ccc(Br)o1` was -31.9%; that for `Cc1ccc(C)c(-n2c(SCC(=O)Nc3nonc3C)nnc2-c2ccoc2C)c1` was -61.2%.

Turning to `COc1ccccc1CNC(=O)COC(=O)c1cc(C)oc1C`, the “hERG current change (%, negative = inhibition) at 10uM” value is recorded as 0.456%.

Regarding `O=C(NCC1CCCCC1)c1cccc([N+](=O)[O-])c1`, the “hERG current change (%, negative = inhibition) at 10uM” value is 9.98%. For the compound `CN(C)c1nc(Oc2ccc(=O)n(-c3ccccc3)n2)nc(N2CCOCC2)n1`, the “hERG current change (%, negative = inhibition) at 10uM” value stood at 9.19%. The value for `C=CCn1cc(C(=O)OC)c(=O)c2cc(S(=O)(=O)N3CCCCCC3)ccc21` was -0.223%. For the compound `Cc1cccn2c(=O)nc(SCC(=O)Nc3ccc4c(c3)OCO4)nc12`, the “hERG current change (%, negative = inhibition) at 10uM” value was -5.58%.

As to `CN(C)Cc1cc2ccccc2c2c1COC2`, the “hERG current change (%, negative = inhibition) at 10uM” value was -0.493%. In the case of `COc1ccc2cc(C(C)C(=O)N3CCC(C(N)=O)CC3)ccc2c1` (stereo not drawn) it was 17.1%. In the case of `Cn1c(Cn2c(=O)sc3ccccc32)nnc1SCc1ccccc1F`, the “hERG current change (%, negative = inhibition) at 10uM” value is on record as -19.9%.

The values are drawn from PMC4336329 (PLoS ONE, 2015).
